For 6 molecules, Potency, max response and outcome results are on record in PubChem BioAssay (NCATS).

“And” between values parts separate entries of the source, which are not always exact repeats. Equal values may be shown once. Records with an inconclusive call do not appear. Unmarked numbers belong to inactive results. The source made the active and inactive calls. The call rests on the fitted dose curve; in most records, active means well fitted inhibition curve with a large enough effect; inconclusive means small, poorly fitted or top-dose-only effect; inactive means flat fitted curve, though single readings scatter.

One experiment has as its system N140. In words: qHTS profiling for inhibitors of Plasmodium falciparum proliferation (AID 504749). Further: potency means the concentration at half of the fitted maximal effect. The conditions noted are these: P. falciparum in erythrocytes, SYBR Green DNA, 72 h; series mostly up to 28.7 µM. The method, boiled down: (§1)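 Quantitative HTS: compounds pinned into medium, infected erythrocytes added (0.3% parasitemia, 2.5% hematocrit), 72 h culture at 37 C under 5% CO2. Saponin/Triton lysis with SYBR Green I, overnight RT, then fluorescence read.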
(In qHTS, concentration-response curves come from the screen itself.)

In a further experiment the test system is P93_24. The description is as above. The conditions noted are these: P. falciparum in erythrocytes, SYBR Green DNA, 72 h; series mostly up to 28.7 µM. The procedure, abridged: as §1
The subject of the next experiment is P94_40. Described as above. The conditions noted are these: P. falciparum in erythrocytes, SYBR Green DNA, 72 h; series mostly up to 28.7 µM. The procedure, abridged:
as §1

A further experiment has as its system PAD. The description is as above. The conditions noted are these: P. falciparum in erythrocytes, SYBR Green DNA, 72 h; series mostly up to 28.7 µM. The procedure, abridged: as §1
A further experiment has as its system PC15. The experiment is described as above. The conditions noted are these: P. falciparum in erythrocytes, SYBR Green DNA, 72 h; series mostly up to 28.7 µM. The method, boiled down: as §1
For a further experiment, the system named is PC26. Described as above. The conditions noted are these: P. falciparum in erythrocytes, SYBR Green DNA, 72 h; series mostly up to 28.7 µM. The procedure, abridged: as §1
For another experiment, the system named is PC49. The description is as above. The conditions noted are these: P. falciparum in erythrocytes, SYBR Green DNA, 72 h; series mostly up to 28.7 µM. The method, boiled down: as §1
In another experiment the test system is SC27B. The description is as above. The conditions noted are these: P. falciparum in erythrocytes, SYBR Green DNA, 72 h; series mostly up to 28.7 µM. The method, boiled down: as §1
In a further experiment the test system is TAB109. The description is as above. The conditions noted are these: P. falciparum in erythrocytes, SYBR Green DNA, 72 h; series mostly up to 28.7 µM. The method, boiled down:
as §1

The next experiment deals with TAB113. The experiment is described as above. The conditions noted are these: P. falciparum in erythrocytes, SYBR Green DNA, 72 h; series mostly up to 28.7 µM. The procedure, abridged: as §1
A further experiment has as its system TAB165. The description is as above. The conditions noted are these: P. falciparum in erythrocytes, SYBR Green DNA, 72 h; series mostly up to 28.7 µM. The method, boiled down: as §1
The test system of the next experiment is W2. Described as above. The conditions noted are these: P. falciparum in erythrocytes, SYBR Green DNA, 72 h; series mostly up to 28.7 µM. The method, boiled down: as §1
The test system of experiment [1] is CRL-7250. In words: Cytotoxic Profiling of Annotated Libraries Using Quantitative High-Throughput Screening (AID 1296008). Further: potency means the concentration at half of the fitted maximal effect. On max response: on the % scale 0 is the no-effect control and ±100 the full control effect. The conditions noted are these: Five cell lines viability, CellTiter-Glo ATP luminescence, 48-72 h; max response: active compounds read low. The method, boiled down:
(§2)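 Compounds were pin-transferred onto cells and incubated 48 or 72 hr at 37 degree Celsius, 95% humidity. CellTiter-Glo was added, plates sat 10 min at room temperature, then ATP-coupled luminescence was imaged as the viability read-out.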

In the next experiment the test system is HEK293. Described as above. The conditions noted are these: Five cell lines viability, CellTiter-Glo ATP luminescence, 48-72 h; max response: active compounds read low. The method, boiled down: as §2
Background: Cellular ATP, detected with luciferase, serves as a proxy for viable cell number.

The test system of experiment [2] is HaCat. Described as above. The conditions noted are these: Five cell lines viability, CellTiter-Glo ATP luminescence, 48-72 h; max response: active compounds read low. The procedure, abridged: as §2
The test system of the next experiment is KB-3-1. Described as above. The conditions noted are these: Five cell lines viability, CellTiter-Glo ATP luminescence, 48-72 h; max response: active compounds read low. The procedure, abridged: as §2
A further experiment deals with NIH3T3. Described as above. The conditions noted are these: Five cell lines viability, CellTiter-Glo ATP luminescence, 48-72 h; max response: active compounds read low. The procedure, abridged: as §2
Experiment [3] relates to HACAT. In words: qHTS assay to identify novel small-molecules to repurpose for Merkel cell carcinoma treatment (AID 1296009). The conditions noted are these: MCC and control cell lines, CellTiter-Glo viability, 72 h; at 44.8 µM (top of the series) unless noted. The method, boiled down:
(§3)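 Viability readout: ATP luminescence (CellTiter-Glo) after 72 hr drug exposure at 37 degree celsius. Dose-response format was 8 points for NPC and 11 points for MIPE; data normalized to in-plate controls.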

Another experiment deals with HEK293T. Described as above. The conditions noted are these: MCC and control cell lines, CellTiter-Glo viability, 72 h; at 44.8 µM (top of the series). The procedure, abridged: as §3
In experiment [4] the test system is CRL-7250. Described as above. The conditions noted are these: MCC and control cell lines, CellTiter-Glo viability, 72 h; series mostly up to 44.8 µM. The method, boiled down: as §3
Further: nearly all actives have a fitted effect of over 60% in size.

Regarding `CN(C)CCc1ccc(O)cc1`, the Potency result in the experiment with N140, with P93_24, in the experiment on P94_40, in the experiment with PAD, in the experiment on PC15 and with PC26 was “inactive” in each case. Also, the Potency entry in the experiment with PC49, in the experiment with SC27B, in the experiment with TAB109, with TAB113, in the experiment on TAB165 and in the experiment with W2 was “inactive” each time. Moreover, the max response is -1.07% and -0.797% in the experiment with CRL-7250 [1]; 4.35% with HEK293; 3.93% with HaCat [2]; -1.4% and 4.63% in the experiment on KB-3-1; -1.51% and -2.46% with NIH3T3. Moreover, the outcome in the experiment with HEK293, in the experiment on HaCat [2], in the experiment on HACAT [3] and with HEK293T was inactive.
In the case of `C[C@@H]1O[C@@H](O[C@H]2C[C@@H](O)[C@]3(CO)[C@H]4[C@H](O)C[C@]5(C)[C@@H](C6=CC(=O)OC6)CC[C@]5(O)[C@@H]4CC[C@]3(O)C2)[C@H](O)[C@H](O)[C@H]1O`, the Potency in the experiment on CRL-7250 [1] is 29.6 nM (active) and 84.1 nM (active) and 89.3 nM (active); in the experiment with HEK293, 46.9 nM (active) and 94.4 nM (active) and 70.9 nM (active); in the experiment on HaCat [2] it was 266 nM (active) and 142 nM (active); in the experiment with KB-3-1 it was 52.6 nM (active) and 46.1 nM (active) and 112 nM (active). Further, the molecule was called inactive in the experiment on NIH3T3.
For `CN1C(=S)CN=C(c2ccccc2)c2cc(Cl)ccc21`, the Potency entry in the experiment with N140, in the experiment on P93_24, with P94_40, in the experiment on PAD, with PC15 and in the experiment with PC26 was “inactive” each time. Also, the Potency entry in the experiment with PC49, with SC27B, with TAB109, with TAB113, in the experiment with TAB165 and in the experiment with W2 was “inactive” in each case. The result in the experiment on CRL-7250 [1], in the experiment on HaCat [2], in the experiment on NIH3T3, in the experiment with CRL-7250 [4] and in the experiment on HACAT [3] was inactive. Further, the max response with HEK293 is -23.9%; with KB-3-1 it was 4.4%.
Turning to `CC(C)NCC(O)c1ccccc1Cl` (stereo unspecified), the Potency was 7.08 µM (active) in the experiment with N140; 12.6 µM (active) in the experiment on P93_24; 3.98 µM (active) with P94_40; 7.94 µM (active) in the experiment on PAD; 11.2 µM (active) with PC15; 10 µM (active) in the experiment with SC27B. The Potency in the experiment on TAB109 is 4.47 µM (active); in the experiment on TAB113, 12.6 µM (active); with W2, 3.38 µM (active). The molecule was called inactive in the experiment with CRL-7250 [1], in the experiment with HEK293, in the experiment with CRL-7250 [4] and with HEK293T. The max response was -6.64% with HaCat [2], -12% in the experiment with KB-3-1 and -1.73% with NIH3T3.
On to `CCN(CC)C(=O)N[C@@H]1C=C2c3cccc4[nH]cc(c34)C[C@@H]2N(C)C1`, for which the molecule was called inactive in the experiment on CRL-7250 [1], with NIH3T3 and with CRL-7250 [4]. Further, the figures for the max response in the experiment with HEK293, with HaCat [2] and with KB-3-1 were -11.8%, -0.0252% and -10.6%, respectively.
Consider `Cn1c(CCCC(=O)O)nc2cc(N(CCCl)CCCl)ccc21`, for which the Potency result in the experiment with N140, with P93_24, in the experiment on P94_40, with PAD, with PC15 and with PC26 was “inactive” each time. Also, the Potency entry in the experiment on PC49, with SC27B, in the experiment with TAB113 and with TAB165 was “inactive” each time. For the same molecule, the max response is 3.94% in the experiment on CRL-7250 [1]; 1.54% in the experiment on HEK293; -5.87% and -9.93% in the experiment on HaCat [2]; 3.92% and 3.13% in the experiment with KB-3-1; -2.08% and -18.1% in the experiment with NIH3T3. The call in the experiment on CRL-7250 [1], with HEK293, in the experiment with CRL-7250 [4] and in the experiment with HEK293T was inactive.
